This passage reports Potency results from PubChem BioAssay (NCATS).

Inconclusive results are not listed. A call without a number means that no potency is given here. The source made the active and inactive calls. The call rests on the fitted dose curve; in most records, active means well fitted inhibition curve with a large enough effect; inconclusive means small, poorly fitted or top-dose-only effect; inactive means no such curve, though single readings can be large or run the other way.
Potency means the concentration at half of the fitted maximal effect.

A short description of this test: S16 Schwann cell PMP22 intronic element firefly luciferase assay (AID 624032). Further: nearly all actives have a fitted effect of over 30% in size. The conditions noted are these: S16 rat Schwann cells, PMP22 element FLuc, 24 h; series mostly up to 57.5 µM. From the text: Charcot-Marie-Tooth-Association [CMTA]
National Center for Advancing Translational Sciences [NCATS]
Charcot-Marie-Tooth (CMT) disease was first characterized by Jean-Martin Charcot and Pierre Marie in France and, independently, by Howard Henry Tooth in England in 1886. CMT is one of the most common inherited neurological diseases, affecting approximately 1 in 2,500 Americans. […] The most prevalent type of CMT is known as CMT1A and caused by a duplication of the PMP22 gene which leads to over-expression of this protein. PMP22 is a glycosylated intrinsic membrane protein accounting for 2-5% of the myelin protein content, and its over-expression results in demyelination and subsequently axonal loss.
A pair of cellular transcription-based assays was developed in the S16 rat Schwann cell lines (Hai, M., et al., 2002) stably transfected with orthogonal reporters - firefly luciferase (Fluc) and beta-lactamase (beta-Lac) - whose expression is driven by an intronic regulatory element of the PMP22 gene (Jones, E.A., et al., 2011) to recapitulate endogenous expression of PMP22. The current assay employs Fluc to report on PMP22 expression. A comprehensive library of approved drugs, the NCGC Pharmaceutical Collection (Huang, R., et al., 2011), was screened in the cross-validating platform of the orthogonal reporter assays to identify drug modulators inhibitory towards PMP22 expression.
A set of counter-screens was devised to address non-specific activity of the library. An ATP-dependent CellTiter-Glo assay (developed by Promega Corp) was utilized to control cell viability. In addition, biochemical Fluc enzyme assay was performed to assess direct inhibition of the Fluc enzymatic activity.
Hai, M., Muja, N., DeVries, G.H., Quarles, R.H. and Patel, P.I. Comparative analysis of Schwann cell lines as model systems for myelin gene transcription studies. J Neurosci Res, 2002. 69(4): pp 497-508
Huang, R., Southall, N., Wang, Y., Yasgar A., Shinn P., Jadhav, A. , Nguyen, D.-T. and Austin, C.P., The NCGC pharmaceutical collection: a comprehensive resource of clinically approved drugs enabling repurposing and chemical genomics. Sci Transl Med, 2011. 3(80): p. 80ps16.
S16 Schwann cell PMP22 intronic element firefly luciferase assay
The FLuc-expressing S16 cells were seeded in white solid 1536-well plates at between 500-750 cells/4uL in DMEM medium containing 10% FBS, w/o phenol red. After overnight incubation at 37 degree Celsius/5% C02, 23 nL of compounds or DMSO were delivered to each well using a pin tool, followed by 24h-incubation at 37 degree Celsius/5% C02. Then 4 uL ONE-Glo luminescent substrate mix (Promega) was added to each well. Luminescence was measured on a ViewLux plate reader (Perkin Elmer). The % activity was determined by normalizing to the average readings of PTC124 (a positive control) - treated cells relative to DMSO-treated cells (0% Activity). The concentration-effect curves were then classified based on curve quality (r2), response magnitude and degree of measured activity.
Regarding `C[n+]1c2cc(N)ccc2cc2ccc(N)cc21`, the Potency is 1.81 µM (active). `Nc1nc(O)c(-c2ccccc2)o1`: the Potency result is “inactive”. For `CC1(C)S[C@@H]2[C@H](N)C(=O)N2C1C(=O)O` (stereo not given in full) the value was “inactive”. For `COC(C(=O)C(O)C(C)O)C1Cc2cc3cc(OC4CC(OC5CC(O)C(OC)C(C)O5)C(OC(C)=O)C(C)O4)c(C)c(O)c3c(O)c2C(=O)C1OC1CC(OC2CC(OC3CC(C)(O)C(OC(C)=O)C(C)O3)C(O)C(C)O2)C(O)C(C)O1` (stereo not given), the Potency result was “inactive”. As to `C#C[C@]1(O)CC[C@H]2[C@@H]3CCC4=CC(=O)CCC4(C)[C@H]3CCC21C` (stereo not given in full), the Potency entry is “inactive”. For `C=CC[C@]1(O)CCC2C3CCC4=CCCCC4C3CCC21C` (stereo not given in full), the Potency was 22.8 µM (active). Take `CNC1=CN(O)C(c2ccccc2)=c2cc(Cl)ccc2=N1`: the Potency result is “inactive”. Regarding `O=c1[nH]c(=O)n([C@H]2C[C@H](O)[C@@H](CO)O2)cc1/C=C/Br`, the Potency entry was “inactive”.

Consider `C=CC[N+]1(C)CCC23c4c5ccc(O)c4O[C@H]2C(=O)CC[C@@]3(O)C1C5` (stereo not given in full), for which the Potency result was “inactive”. For `CN1C2CCC1C(C(=O)O)C(OC(=O)c1ccccc1)C2` (stereo not given) the value was “inactive”. As to `NC(=O)Oc1ccc(Cc2ccccc2)cc1`, the Potency result is “inactive”. Turning to `O=C1CC2OCC=C3CN4CCC56c7ccccc7N1C5[C@H]2[C@H]3C[C@H]46` (stereo not given in full) (tested in a mixture with another compound), the Potency entry is “inactive”.

As for `CN(C)CCCCCCN(C)C`, the Potency result was “inactive”. In the case of `CCC(=O)OC1(c2ccccc2)CCN(C)CC1C` (stereo not given), the Potency result is “inactive”. The value for `CCCCCCCCCCCCCCCCCC[N+](C)(C)CCC[Si](OC)(OC)OC` was 0.572 µM (active). As to `C[C@]12CC[C@H]3[C@@H](CC[C@@]45O[C@@H]4C(=O)C(C#N)C[C@]35C)[C@@H]1CC[C@@H]2O` (stereo not given in full), the Potency result is “inactive”. For `O=[N+]([O-])OC1CO[C@H]2C(O[N+](=O)[O-])COC12` (stereo not given in full) the value was “inactive”. As to `COc1ccc2c3c1O[C@H]1[C@@H](O)C=C[C@H]4C(C2)NCCC341` (stereo not given in full), the Potency result was “inactive”. Turning to `Cc1ncc(C[n+]2csc(CCOP(=O)(O)O)c2C)c(N)n1`, the Potency was 7.21 µM (active). In the case of `CN(C)[C@@H](Cc1ccccc1)c1ccccc1`, the Potency result is “inactive”. For `C[C@]12C=CC(=O)C=C1CC[C@@H]1C2CC[C@]2(C)OC(=O)CCC12` (stereo not given in full) the value was “inactive”; for `COc1cc(-c2ccc(-[n+]3nc(-c4ccccc4)nn3-c3ccc([N+](=O)[O-])cc3)c(OC)c2)ccc1-[n+]1nc(-c2ccccc2)nn1-c1ccc([N+](=O)[O-])cc1`, 14.4 µM (active).

Consider `Cc1cn([C@H]2C[C@H](O)[C@@H](CO)O2)c(=O)[nH]c1=O`, for which the Potency result was “inactive”. As to `[O-][N+](=Nc1ccccc1)c1ccccc1`, the Potency entry is “inactive”.

On to `CCN(CC)C(=O)N[C@@H]1C=C2c3cccc4[nH]cc(c34)C[C@H]2N(C)C1`, for which the Potency entry was “inactive”. For `CCCCCC(O)C1C(=O)OC(C)C(O)\C=C/C=C\C=C/C=C\C=C(\C)C(O)C(O)C(O)CC(O)CC(O)CC(O)CC(O)CC1O` (stereo not given) the value was “inactive”; for `COC(=O)C1C(OC(=O)c2ccccc2)CC2CCC1N2C` (stereo not given), “inactive”. Regarding `O=C1CC2OCC=C3CN4CC[C@]56c7ccccc7N1C5C2[C@H]3C[C@H]46` (stereo not given in full), the Potency result was “inactive”. For `C=C1Nc2ccccc2C(=O)N1c1ccccc1C`, the Potency result is “inactive”. `NC(Cc1ccc(Oc2cc(I)c(O)c(I)c2)c(I)c1)C(=O)O` (stereo not given): the Potency entry was “inactive”. For the compound `CCCN1CCCC2Cc3nc(N)ncc3CC21` (stereo not given), the Potency result was “inactive”. Regarding `CN(C)[C@H]1C(=O)C(C(N)=O)=C(O)[C@]2(O)C(=O)C3=C(O)c4c(O)cccc4[C@@](C)(O)[C@H]3C[C@@H]12`, the Potency entry was “inactive”. Regarding `CCOC(=O)/C=C(C)/C=C/CC(C)CCCC(C)C` (stereo not given), the Potency entry was “inactive”. The value for `CNC[C@H](O)c1ccc(OC(=O)C(C)(C)C)c(OC(=O)C(C)(C)C)c1` was 0.0098 µM (active); that for `CC1CC[C@@]2(NC1)OC1CC3C4CC[C@@H]5CC(O)CC[C@@]5(C)C4CC[C@]3(C)C1C2C` (stereo not given in full) was “inactive”; that for `CCCCCCC(=O)O[C@H]1CC[C@H]2[C@@H]3CCC4CC(=O)C=C(C)[C@]4(C)[C@H]3CC[C@]12C` (stereo not given in full) was 11.4 µM (active).

Turning to `CC(=O)[C@H]1CC[C@H]2C3CC[C@H]4C[C@H](O)CC[C@]4(C)C3CC[C@]12C` (stereo not given in full), the Potency entry is “inactive”. As for `CC(=O)Oc1ccc2c3c1OC1[C@@H](OC(C)=O)C=C[C@H]4[C@H](C2)N(C)CC[C@]314` (stereo not given in full), the Potency entry is “inactive”. On to `CC1OC(OC2C(O)CC(OC3C(O)CC(OC4CCC5(C)C(CCC6C5CCC5(C)C(C7=CC(=O)OC7)CCC65O)C4)OC3C)OC2C)CC(O)C1O` (stereo not given), for which the Potency is 10.2 µM (active). As to `CC(=O)NC1[C@H]([C@H](O)[C@H](O)CO)OC(C(=O)O)=C[C@H]1N=C(N)N` (stereo not given in full), the Potency result is “inactive”.
